{
  "source": "the supplement of paper PMC13380429",
  "data": [
    {"test_system": "Vero E6 infected with SARS-CoV-2", "test": "SARS-CoV-2 infection rate relative to infected DMSO; higher = more infection, active = 60 or less", "details": "24 h", "values": [
      {"smiles": "COCC(=O)Nc1c(I)c(C(=O)NCC(O)CO)c(I)c(C(=O)N(C)CC(O)CO)c1I", "note": "(configuration not stated) [iopromide] (10 µM)", "SARS-CoV-2 infection rate": "106% (inactive)"},
      {"smiles": "CCn1c(N)c(C(=O)NC)c(=O)c2ccc(C#C[C@@](C)(O)COC)nc21", "note": "(10 µM)", "SARS-CoV-2 infection rate": "92% (inactive)"},
      {"smiles": "CCOc1nc2cccc(C(=O)OC(C)OC(=O)OC3CCCCC3)c2n1Cc1ccc(-c2ccccc2-c2nn[nH]n2)cc1", "note": "(configuration not stated) [candesartan-cilexetil] (10 µM)", "SARS-CoV-2 infection rate": "92.5% (inactive)"},
      {"smiles": "CC[C@@H]1/C=C(\\C)C[C@H](C)C[C@H](OC)[C@H]2O[C@@](O)(C(=O)C(=O)N3CCCC[C@H]3C(=O)O[C@H](/C(C)=C/[C@@H]3CC[C@@H](O)[C@H](OC)C3)[C@H](C)[C@@H](O)CC1=O)[C@H](C)C[C@@H]2OC", "note": "[ascomycin] (10 µM)", "SARS-CoV-2 infection rate": "100% (inactive)"},
      {"smiles": "Oc1cc(O)c2c(c1)O[C@H](c1ccc(O)c(O)c1)[C@H](O)[C@H]2c1c(O)cc(O)c2c1O[C@H](c1ccc(O)c(O)c1)[C@H](O)C2", "note": "[procyanidin-B-2] (10 µM)", "SARS-CoV-2 infection rate": "106% (inactive)"},
      {"smiles": "CCCn1cnc2c1c(=O)n(CCCCC(C)=O)c(=O)n2C", "note": "[propentofylline] (10 µM)", "SARS-CoV-2 infection rate": "102% (inactive)"},
      {"smiles": "O=C(NO)c1cnc(N2CCN(S(=O)(=O)c3ccc4ccccc4c3)CC2)nc1", "note": "(10 µM)", "SARS-CoV-2 infection rate": "115% (inactive)"},
      {"smiles": "COC1CCN(c2cccc(-c3cc(NC(C)=O)nc(-n4nc(C)cc4C)n3)n2)CC1", "note": "(10 µM)", "SARS-CoV-2 infection rate": "104% (inactive)"},
      {"smiles": "Cc1ccc(NC(=O)c2cccc(N(C)C)c2)cc1NC(=O)c1ccc(O)cc1", "note": "(10 µM)", "SARS-CoV-2 infection rate": "97.5% (inactive)"},
      {"smiles": "CO[C@H]1CC=C2CCN3CCC4=C(CC(=O)OC4)[C@]23C1", "note": "(10 µM)", "SARS-CoV-2 infection rate": "106% (inactive)"},
      {"smiles": "Nc1ncnc2c1c(-c1cccc(OCc3ccccc3)c1)cn2C1CC(CN2CCCC2)C1", "note": "(stereo in doubt) (0.833333 µM)", "SARS-CoV-2 infection rate": "92% (inactive)"},
      {"smiles": "COc1cc2ncnc(Nc3ccc(Oc4ccccc4)cc3)c2cc1OC", "note": "[SRC-kinase-inhibitor-I] (0.833333 µM)", "SARS-CoV-2 infection rate": "110% (inactive)"},
      {"smiles": "COc1cccc2cc(-c3nc([C@H]4CC[C@H](C(=O)O)CC4)n4ncnc(N)c34)[nH]c12", "note": "(0.833333 µM)", "SARS-CoV-2 infection rate": "112% (inactive)"},
      {"smiles": "CC(C)C1=C2[C@H]3CC[C@@H]4[C@@]5(C)CC[C@H](OC(=O)CC(C)(C)C(=O)O)C(C)(C)[C@@H]5CC[C@@]4(C)[C@]3(C)CC[C@@]2([C@@H](O)CN(CCN(C)C)Cc2ccc(Cl)cc2)CC1=O", "note": "(10 µM)", "SARS-CoV-2 infection rate": "96% (inactive)"},
      {"smiles": "Nc1ncnc2c1c(-c1ccc(Oc3ccccc3)cc1)nn2C1CCCC1", "note": "(10 µM)", "SARS-CoV-2 infection rate": "122% (inactive)"},
      {"smiles": "CC(C)[C@@H]1C(=O)N(S(C)(=O)=O)[C@@H]2CCN(C(=O)/C=C/CN3CCCCC3)[C@H]21", "note": "(10 µM)", "SARS-CoV-2 infection rate": "106% (inactive)"},
      {"smiles": "CCCCC(CC)CCC(CC(C)C)OS(=O)(=O)O", "note": "(configuration not stated) [sodium-tetradecyl-sulfate] (10 µM)", "SARS-CoV-2 infection rate": "102% (inactive)"},
      {"smiles": "OCC(O)CN1CCN(c2ccccc2)CC1", "note": "(configuration not stated) [dropropizine] (10 µM)", "SARS-CoV-2 infection rate": "103% (inactive)"},
      {"smiles": "NC(=O)[C@@H]1CC[C@@H]2CN1C(=O)N2OS(=O)(=O)O", "note": "[avibactam] (10 µM)", "SARS-CoV-2 infection rate": "108% (inactive)"},
      {"smiles": "Cc1nn(-c2ccccc2)c(C)c1/C=N/N1CCN(Cc2ccccc2)CC1", "note": "(10 µM)", "SARS-CoV-2 infection rate": "117% (inactive)"},
      {"smiles": "NNC(=O)CSc1nc2scc(-c3ccccc3)c2c(=O)n1-c1ccccc1", "note": "(10 µM)", "SARS-CoV-2 infection rate": "99.5% (inactive)"},
      {"smiles": "Cc1ccc(-c2n[nH]c3c2C(c2cccc(O)c2)N(c2ccc(C(=O)O)cc2)C3=O)cc1", "note": "(configuration not stated) (10 µM)", "SARS-CoV-2 infection rate": "91.5% (inactive)"},
      {"smiles": "CCCC[C@H](NC(C)=O)C(=O)N[C@H]1CC(=O)NCCCC[C@@H](C(=O)O)NC(=O)[C@H](Cc2c[nH]c3ccccc23)NC(=O)[C@H](CCCNC(=N)N)NC(=O)[C@@H](Cc2ccccc2)NC(=O)[C@H](Cc2c[nH]cn2)NC1=O", "note": "[bremelanotide] (10 µM)", "SARS-CoV-2 infection rate": "96.5% (inactive)"},
      {"smiles": "CC(C)NC[C@@H](C(=O)N1CCN(c2ncnc3c2[C@H](C)C[C@H]3O)CC1)c1ccc(Cl)cc1", "note": "(10 µM)", "SARS-CoV-2 infection rate": "96% (inactive)"},
      {"smiles": "C[C@@H]1O[C@@H]1P(=O)(O)O", "note": "(10 µM)", "SARS-CoV-2 infection rate": "104% (inactive)"},
      {"smiles": "O=C1NN(C(=O)Nc2ccc(Br)cc2)[C@@H](c2ccccc2)[C@@H]1c1ccccc1", "note": "(10 µM)", "SARS-CoV-2 infection rate": "108% (inactive)"},
      {"smiles": "Cn1c(=O)c2[nH]cnc2n(C)c1=O", "note": "[aminophylline] (10 µM)", "SARS-CoV-2 infection rate": "95% (inactive)"}
    ]}
  ]
}
